In the library only some 2% were active in any assay of this set; here they are far more common.
TDP-43 yeast inh: TDP-43 toxicity inhibition in yeast; TDP-43 expressing yeast growth rescue, BacTiter-Glo, 24 h; Potency, µM (series often up to 46.1 µM), for inactives: top-dose growth rescue (activation), hits mostly activators; 410,000 compounds, 1.8% hits; AID 652104; further: % of control where 0% means no effect; nearly all actives have a fitted effect of over 50% in size
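Growth rescue of TDP-43-toxic yeast measured as ATP luminescence (BacTiter-Glo). Cells grown to mid-log in raffinose, induced in galactose at OD600=0.02, exposed to compound 24 hr at 30 deg C.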
Abeta yeast res: compounds reversing amyloid beta toxicity in yeast; yeast expressing A-beta42, growth rescue, OD600, 48 h; response scale: 0% DMSO, 100% iron-clioquinol control; Potency, µM (highest dose often 46.1 µM), usual class: activators; 410,000 compounds, 0.063% hits; further: nearly all actives have a fitted effect of over 55% in size
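Yeast growth medium received pinned compounds, then yeast cells expressing toxic A-beta were added; plates incubated at 30 C for 48 hr. Growth read as absorbance at 600 nm, normalized to DMSO and equimolar FeCl3 plus clioquinol controls.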
MBNL1 CUG block: blocks human MBNL1 binding to CUG repeat RNA. Q9NR56. TR-FRET MBNL1-His/biotin-(CUG)12 binding, 665/545 ratio. Potency, µM (doses to about 57.5 µM), inactives show top-dose activity change, negative = inhibition, hits mostly inhibitors. 280,000 compounds, 0.036% hits. AID 2675; active means well fitted inhibition curve with a large enough effect in the signal ratio, with a control signal flat, not every such curve was filed as active; inconclusive means small, poorly fitted or top-dose-only effect, or effect the other way, or a change in a side signal; inactive means no such curve, though single readings can be large or run the other way; the % refers to the signal ratio; further: on the % scale 0 is the no-effect control and ±100 the full control effect
Target sequence (Q9NR56 whole entry, looked up): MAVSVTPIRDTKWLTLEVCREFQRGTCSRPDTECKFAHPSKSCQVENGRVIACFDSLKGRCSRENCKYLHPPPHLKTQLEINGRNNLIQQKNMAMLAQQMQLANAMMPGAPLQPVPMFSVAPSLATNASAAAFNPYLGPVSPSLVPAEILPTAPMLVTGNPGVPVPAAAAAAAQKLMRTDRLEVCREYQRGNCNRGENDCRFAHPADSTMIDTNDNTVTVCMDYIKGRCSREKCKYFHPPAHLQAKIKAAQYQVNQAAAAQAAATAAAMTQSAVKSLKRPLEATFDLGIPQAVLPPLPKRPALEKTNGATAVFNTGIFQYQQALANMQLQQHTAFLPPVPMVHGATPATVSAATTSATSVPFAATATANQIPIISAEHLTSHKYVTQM
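Compounds (final 92 nM to 58 uM) are added to His-tagged MBNL1 and biotin-(CUG)12, then terbium anti-His antibody and streptavidin-XL665 (5 nM final). After 60 min at room temperature, the 665/545 nm ratio is read.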
Glioma ERSR ind: induces the endoplasmic reticulum stress response in human glioma cells. U87-MG GRP78 promoter luciferase reporter, 16 h. Potency, µM, inactives show at the top dose activation, hits mostly activators. 420,000 compounds, 0.02% hits. AID 602332; further: series mostly up to about 76 µM; % of control where 0% means no effect; nearly all actives have a fitted effect of over 35% in size
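Stably transfected U87-MG human glioma cells carrying a GRP78-based luminescent sensor were seeded at 1000 cells/well, pin-dosed with compounds and incubated 16 h. Luciferase reagent was then added, and end-point luminescence was read after 10 min at room temperature.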
FUS suppressor: FUS proteinopathy suppression in yeast | Potency, µM (highest dose often 76.6 µM), most hits filed as activators | 390,000 compounds, 0.24% hits | S. cerevisiae FUS-expressing, growth rescue, OD600, 24 h | AID 1347120;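 further: plate controls were DMSO vehicle for no effect and reference control for full effect; nearly all actives have a fitted effect of over 55% in size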
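Compound concentration series was pinned onto galactose-induced FUS-expressing yeast seeded at OD 0.005. Plates sat 24hr at 30C; absorbance at 600 nm gave growth. DMSO served as background control.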
aSyn yeast inh: inhibitors of alpha-synuclein toxicity in yeast | Yeast expressing alpha-synuclein, growth rescue, BacTiter-Glo, 24 h | Potency, µM (series often up to 46.1 µM), for the others: at the highest dose growth rescue (activation), hits mostly activators | 370,000 compounds, 0.14% hits; further: % of control where 0% means no effect; nearly all actives have a fitted effect of over 65% in size
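Screening used galactose-induced yeast with toxic alpha-synuclein levels, exposed to compound for 24 hr at 30 deg C. Cell growth, read with BacTiter-Glo luminescence, gave the measured signal.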
* marks the source's active call; other numbers are inactive results; i = inactive; ? = inconclusive; nt = no result given. Unless noted, the call rests on the fitted dose curve; in most records, active means well fitted curve in the direction sought with a large enough effect; inconclusive means small, poorly fitted or top-dose-only effect, or another doubt; inactive means no such curve, though single readings can be large; an effect the other way counts as inactive or inconclusive. Potency means the concentration at half of the fitted maximal effect.

SMILES | TDP-43 yeast inh | Abeta yeast res | MBNL1 CUG block | Glioma ERSR ind | FUS suppressor | aSyn yeast inh
CCn1cc(Br)c(C(=O)Nc2ccc(F)c(Cl)c2)n1 | 11.2µM* | i | 9.6% | 4.0% | i | -0.5%
CCCS/C(N)=N/N=C/c1cc(C)ccc1O | 12.4% | i | 2.3% | 6.7% | i | 4.8%
O=S(=O)(c1ccccc1)N1CCN=C1SCc1c(F)cccc1Cl | 11.2µM* | i | -3.1% | -1.9% | nt | 6.9%
O=C(c1ccc(F)c(F)c1)N1CCOc2ccc(CN3CCN(CCO)CC3)cc2C1 | nt | nt | nt | -5.9% | nt | nt
NC(=O)[C@@H]1CCCN1C(=O)c1cc(NC(=O)c2ccccc2)cc2ncn(C3CCCC3)c12 | nt | nt | nt | -6.1% | nt | nt
Cc1cc(NC(=O)c2ccc(Cl)cc2Cl)n(-c2ccccc2)n1 | 20µM* | i | nt | -1.1% | i | -4.6%
COc1ccc2c(c1)C(=O)CC2 | nt | nt | nt | -3.3% | nt | -5.5%
CCOC(=O)c1cnc2c(OC)cccc2c1N1CCN(c2ccccc2F)CC1 | 11.2µM* | i | nt | -2.3% | i | nt
CC(C)(C)c1ccc(Oc2ccc(N)cn2)cc1 | 20µM* | ? | nt | -14.6% | i | 28.1%
Cc1cc(NC(=O)Nc2cc(C)nn2-c2ccccc2)n(-c2ccccc2)n1 | 10.2% | i | -13.8% | 3.1% | i | -1.0%
O=C(Nc1ccc(Cl)cc1)C1Cc2c(-c3ccccc3)ccnc2O1 (configuration not stated) | 35.5µM* | i | nt | -2.9% | i | ?
C[N+](C)(C)CCOP(=O)(O)OP(=O)([O-])OCC1OC(n2ccc(N)nc2=O)[C@H](O)[C@@H]1O (some centres not stated) | nt | nt | nt | -2.4% | nt | nt
COCCn1c(SCc2ccc(OC)c(F)c2)nc2ccccc2c1=O | ? | i | 9.6% | -3.7% | i | 2.3%
C[n+]1ccnc2cc(Cl)ccc21 | nt | nt | nt | -10.5% | nt | 1.6%
O=C(N/N=C\c1cc(Br)cs1)C1COc2ccccc2O1 (configuration not stated) | 35.5µM* | ? | -13.2% | -3.1% | i | 14.0%
CC(=O)c1ccc(-c2c(CCO)sc3ccccc23)cc1 | 12.6µM* | i | nt | nt | i | 14.5%
COc1cc(C(=O)OCn2nnc3ccccc3c2=O)cc(OC)c1OC | 23.2% | i | 12.0% | -6.4% | i | 1.7%
CCOc1ccc2nc(N(Cc3cccnc3)C(=O)c3cccs3)sc2c1 | 14.1µM* | i | nt | 2.4% | i | nt
CCC1=Nc2cc(C(=O)O)ccc2Sc2ccc(Cl)cc21 | 14.1µM* | i | -27.5% | 0.3% | i | -14.8%
C=CC[C@@H](CC(=O)N[C@@H](CO)Cc1ccccc1)C(=O)N[C@@H](C)COC(=O)[C@@H](CC=C)Cc1ccc(F)cc1 | 8.0% | i | nt | -2.6% | 17.8µM* | -2.4%
CSc1nnc(CCNC(=O)c2ccccc2C(F)(F)F)n1-c1ccc(F)cc1 | nt | nt | nt | -2.9% | nt | nt
COc1ccccc1CNc1ncnc2sc(C(=O)N(C)C(C)C)c(C)c12 | nt | nt | nt | -3.0% | nt | nt
COc1ccc(C(=O)O/N=C(\N)c2ccccc2)c(OC)c1 | 14.1µM* | i | -24.3% | -11.3% | i | -39.1%
CC(C)(C)n1ncc2c(=O)n(Cc3ccccc3CS(=O)(=O)c3ccccc3)cnc21 | nt | nt | nt | -2.2% | nt | nt
Cn1c(/C(C#N)=N/O)nc2ccccc21 | 12.9% | i | 21.4% | -2.0% | i | -0.7%
SMILES | TDP-43 yeast inh | Abeta yeast res | MBNL1 CUG block | Glioma ERSR ind | FUS suppressor | aSyn yeast inh
COc1ccc(OCCn2cnc(Cl)c2Cl)cc1 | 15.7% | i | 0.5% | -4.7% | i | 2.8%
Cc1ccc(CN2CCOc3ccc(CN4CCN(CCO)CC4)cc3C2)s1 | nt | nt | nt | -3.8% | nt | nt
O=c1c2ccccc2nnn1Cc1cccc2ccccc12 | 12.6µM* | ? | 7.0% | 0.6% | i | -1.1%
Cc1cnc(SCc2ccccn2)nc1C1CCCN(C(=O)c2cc3ccccc3oc2=O)C1 (configuration not stated) | nt | nt | nt | 4.3% | nt | nt
Cc1cnc(SCCc2ccncc2)nc1C | nt | nt | -4.9% | nt | nt | nt
[NH-]CCC([O-])=NC(Cc1cnc[nH]1)C(=O)[O-].[Zn+2] (configuration not stated) | nt | nt | nt | -2.6% | nt | nt
O=C(c1ccncc1)N1CCN(c2cc(-c3ccccc3)nc3cc(-c4cccc(Cl)c4)nn23)CC1 | ? | i | nt | 2.2% | i | ?
COc1cc(-c2nnc(SCC(=O)Oc3ccccc3Cl)o2)cc(OC)c1OC | 3.5% | ? | nt | 22.4µM* | i | nt
CC(C)(C)c1csc(NC(=O)c2cccs2)n1 | 15.8µM* | i | 4.9% | 9.2% | i | -12.6%
c1c[nH]c(CN2CCN(Cc3ncc[nH]3)CC2)n1 | 3.98µM* | i | nt | -2.7% | nt | 10.9%
CCc1cc(C(=O)NNC(=S)Nc2cccc(C)c2)cs1 | ? | i | 4.8% | 8.6% | i | -3.9%
C/C(=C(\CCO)SSCC1CCCO1)N(C=O)Cc1cnc(C)nc1N (configuration not stated) | nt | nt | nt | -4.7% | nt | nt
C=CCOc1ccc(/C=C/C(=O)OCC(=O)NCCc2ccccc2)cc1 | 25.1µM* | i | nt | -2.4% | i | 24.2%
COc1cc(OC)cc(-c2nnc(SCc3cccnc3)o2)c1 | ? | i | -12.9% | -2.5% | i | -2.3%
CCCCCCC(=O)c1c(C)[nH]c(C(=O)OCC)c1C | 10µM* | i | 9.7% | ? | i | -3.3%
O=S(=O)(NCCc1csc(-c2cccnc2)n1)c1ccc2c(c1)OCCO2 | 21.7% | i | 9.1% | 0.3% | i | -20.5%
CN(c1ccccc1C(=O)Nc1cccc(Br)c1)S(=O)(=O)c1ccccc1 | 28.2µM* | i | 11.6% | -4.7% | i | 9.9%
Cc1cc(NS(=O)(=O)C2CCN(C(=O)Cc3ccc(Cl)c(Cl)c3)CC2)no1 | nt | nt | nt | nt | i | nt
c1ccc(-c2nc(-c3ccco3)n3ccccc23)cc1 | 25.1µM* | i | ? | 2.8% | i | -1.7%
Cc1onc(-c2ccccc2Cl)c1C(=O)Oc1cccc2cccnc12 | 17.8µM* | i | -6.0% | -11.2% | i | 11.4%
CC1CCN(c2ccccc2NC(=O)c2ccc(F)cc2)CC1 | 12.6µM* | i | -3.4% | -2.9% | i | nt
c1ccc(CN(Cc2ccccc2)C(c2ccnc3ccccc23)c2nnnn2-c2ccc3c(c2)OCCO3)cc1 (configuration not stated) | 20.6% | i | nt | nt | i | 3.1%
